This note sets out measurements from PubChem BioAssay (EPA / NIEHS).

“And” between values parts separate entries of the source, which are not always exact repeats. Identical values can stand only once. Results filed as inconclusive are left out. The source holds several records for some structures; these can differ, active in one and inactive in another. The source made the active and inactive calls. Rule for the calls, unless noted: active = hit-call score of the fitted dose curve at least 0.9, where 1 is the maximum; inconclusive = response in the unintended direction; inactive = score below 0.9.

One may read the AC50 as the midpoint of the concentration-response curve, whichever way the signal moves.

In test [1] the test system is frog Estrogen Receptor (ER2), gene 100174814. As to the kind of experiment: ATG_frER2_XSP2: Attagene TRANS-FACTORIAL Multi-Species (XSP2) HepG2 Assay for frog Estrogen Receptor (ER2) (AID 2283828). In a few lines:
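Cells were transfected with reporter constructs under GAL4-UAS control, dosed with chemicals for 24 h, then lysed for RNA; the frog ER2-driven reporter mRNA was quantified by capillary electrophoresis of labeled PCR fragments, with activity fitted upward from DMSO.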

Test [2] addresses Peroxisome proliferator-activated receptor gamma (Homo sapiens) (UniProt P37231). As to the kind of experiment: ATG_hPPARg_XSP2: Attagene TRANS-FACTORIAL Multi-Species (XSP2) HepG2 Assay for human Peroxisome Proliferator-activated Receptor gamma (PPARg) (AID 2283829).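 Note: actives raise reporter mRNA above DMSO so AC50 reflects PPARg activation.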 The method in brief: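 Multiplexed transactivation in transfected HepG2 liver cells. Gal4-chimeric receptor activity reported as induced reporter transcript after 24 h.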

The target of test [3] is mouse Peroxisome Proliferator-activated Receptor gamma (PPARg), Pparg (gene 19016) (UniProt P37238). The experiment in a line: ATG_mPPARg_XSP2: Attagene TRANS-FACTORIAL Multi-Species (XSP2) HepG2 Assay for mouse Peroxisome Proliferator-activated Receptor gamma (PPARg) (AID 2283830).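 Note: hits are gains in reporter mRNA above DMSO so AC50 marks activation.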 In a few lines:
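Multiplexed TRANS reporter readout: after 24 h chemical exposure of transfected HepG2 cells (with 3 nM 6-alpha-fluorotestosterone, 1.5 nM norgestrel present), RNA reverse-transcribed, amplified, 6-FAM-labelled and resolved by capillary electrophoresis; mouse PPARg-Gal4 induction scored against DMSO.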

Test [4] concerns the target Nuclear receptor subfamily 1 group I member 2 (Mus musculus) (UniProt O54915). The experiment in a line: ATG_mPXR_XSP2: Attagene TRANS-FACTORIAL Multi-Species (XSP1) HepG2 Assay for mouse Pregnane X Receptor (PXR) (AID 2283831). The method in brief:
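Human liver HepG2 cells expressing exogenous receptor-GAL4 chimeras were exposed to test chemicals for 24 h. Induction of reporter mRNA was scored as gain of fluorescence signal over DMSO controls.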

For test [5], the target named is zebrafish Thyroid Hormone Receptor beta (TRb), thrb (gene 30607) (UniProt Q9PVE4). As to the kind of experiment: ATG_zfTRb_XSP2: Attagene TRANS-FACTORIAL Multi-Species (XSP1) HepG2 Assay for zebrafish Thyroid Hormone Receptor beta (TRb) (AID 2283836).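 For AC50: potency for induction of reporter signal above DMSO so agonist direction.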 In a few lines:
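Reporter transcripts were measured by RT-PCR with fluorescent primer extension and capillary electrophoresis, 24 h after chemical dosing of transiently transfected HepG2 cells. Activity was scored as upward signal versus DMSO baseline.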

Test [6] has as its system zebrafish Peroxisome Proliferator-activated Receptor gamma (PPARg), gene 557037. As to the kind of experiment: ATG_zfPPARg_XSP2: Attagene TRANS-FACTORIAL Multi-Species (XSP2) HepG2 Assay for zebrafish Peroxisome Proliferator-activated Receptor gamma (PPARg) (AID 2283833).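 Note: reporter mRNA from a zebrafish PPARg GAL4 chimera measured by RT-PCR and capillary electrophoresis; actives increase reporter signal over DMSO so AC50 reflects activation.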 The method in brief:
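Cell-based transactivation of a chimeric zebrafish PPARg-GAL4 receptor was assessed in transiently transfected HepG2 cells after 24 h of treatment. Reporter mRNA induction, detected fluorescently after RT-PCR, was analysed in the positive direction against DMSO.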

The nature of test [7]: ATG_M_61_XSP2: Attagene TRANS-FACTORIAL Multi-Species (XSP2) HepG2 Assay for M61 Transcription Factor (Internal Marker) (AID 2283835; active = hit-call score of the fitted dose curve at least 0.9, where 1 is the maximum; inactive = score below 0.9;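 note: reporter mRNA of an internal background marker read by RT-PCR and capillary electrophoresis; active means a rise in signal above the DMSO baseline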). In a few lines:
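Transient MRTU transfection of human HepG2; 24 h chemical dosing with 3 nM 6-alpha-fluorotestosterone + 1.5 nM norgestrel added for AR stimulation. RNA isolated, RT, PCR, FAM-labelled, HpaI cut, CE read. Positive direction vs DMSO.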

Test [8] deals with zebrafish Thyroid Hormone Receptor alpha (TRa), thraa (gene 30670) (UniProt Q98867). As to the kind of experiment: ATG_zfTRa_XSP2: Attagene TRANS-FACTORIAL Multi-Species (XSP1) HepG2 Assay for zebrafish Thyroid Hormone Receptor alpha (TRa) (AID 2283832).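 Note: actives raise zebrafish TRa-Gal4 reporter transcript above DMSO baseline.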 In a few lines:
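Readout is reporter mRNA induction, quantified by RT-PCR and capillary electrophoresis with fluorescent labelling, after 24 h compound exposure of transiently transfected HepG2 cells carrying NR-Gal4 chimera reporters. Activity fitted upward relative to DMSO.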

Test [9] relates to turtle Thyroid Hormone Receptor, alpha (TRa), gene 101949057. The experiment in a line: ATG_trTRa_XSP2: Attagene TRANS-FACTORIAL Multi-Species (XSP1) HepG2 Assay for turtle Thyroid Hormone Receptor, alpha (TRa) (AID 2283834).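 Note: hits raise reporter mRNA over the DMSO baseline so AC50 marks activators.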 The method in brief:
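Gain-of-signal reporter transcription measured in transiently transfected HepG2 at 24 h post-dose. Fluorescent RT-PCR products were resolved by capillary electrophoresis and compared with DMSO vehicle.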

Test [10] can be described thus: ATG_XTT_Cytotoxicity_XSP2: Cytotoxicity Assessment in the Attagene TRANS-FACTORIAL Multi-Species (XSP2) HepG2 Assay (AID 2283837). The method in brief:
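XTT-based cell number read-out in human HepG2 liver cells carrying transfected reporter units, measured 24 h after chemical dosing. Activity is signal loss versus DMSO baseline.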

Sequence of zebrafish Thyroid Hormone Receptor beta (TRb), thrb (gene 30607) (Q9PVE4 whole entry, looked up): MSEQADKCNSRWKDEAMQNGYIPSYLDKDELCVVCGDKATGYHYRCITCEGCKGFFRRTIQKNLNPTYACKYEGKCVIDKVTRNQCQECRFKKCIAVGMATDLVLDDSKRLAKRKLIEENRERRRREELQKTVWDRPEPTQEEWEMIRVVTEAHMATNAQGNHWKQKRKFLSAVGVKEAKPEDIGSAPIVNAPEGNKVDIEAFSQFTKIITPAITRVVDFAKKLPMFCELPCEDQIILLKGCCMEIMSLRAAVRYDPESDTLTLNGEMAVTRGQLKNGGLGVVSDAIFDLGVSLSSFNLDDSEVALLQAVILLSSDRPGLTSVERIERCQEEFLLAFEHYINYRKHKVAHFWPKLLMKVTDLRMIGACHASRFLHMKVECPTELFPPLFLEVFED
Sequence of zebrafish Thyroid Hormone Receptor alpha (TRa), thraa (gene 30670) (Q98867 whole entry, looked up, the tested form may be a part): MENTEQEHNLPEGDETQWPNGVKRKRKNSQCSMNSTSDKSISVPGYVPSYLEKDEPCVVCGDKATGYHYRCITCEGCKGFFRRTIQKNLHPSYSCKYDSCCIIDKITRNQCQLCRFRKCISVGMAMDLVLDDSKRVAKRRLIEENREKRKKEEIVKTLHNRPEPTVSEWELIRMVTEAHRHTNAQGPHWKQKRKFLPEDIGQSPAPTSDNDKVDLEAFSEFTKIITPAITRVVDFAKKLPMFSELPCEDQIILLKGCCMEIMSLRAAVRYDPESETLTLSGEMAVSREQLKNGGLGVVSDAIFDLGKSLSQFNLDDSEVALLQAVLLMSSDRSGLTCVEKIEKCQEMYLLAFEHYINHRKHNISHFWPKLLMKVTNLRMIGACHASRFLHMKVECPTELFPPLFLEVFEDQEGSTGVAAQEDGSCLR
Sequence of Nuclear receptor subfamily 1 group I member 2 (Mus musculus) (O54915 whole entry, looked up, the tested form may be a part): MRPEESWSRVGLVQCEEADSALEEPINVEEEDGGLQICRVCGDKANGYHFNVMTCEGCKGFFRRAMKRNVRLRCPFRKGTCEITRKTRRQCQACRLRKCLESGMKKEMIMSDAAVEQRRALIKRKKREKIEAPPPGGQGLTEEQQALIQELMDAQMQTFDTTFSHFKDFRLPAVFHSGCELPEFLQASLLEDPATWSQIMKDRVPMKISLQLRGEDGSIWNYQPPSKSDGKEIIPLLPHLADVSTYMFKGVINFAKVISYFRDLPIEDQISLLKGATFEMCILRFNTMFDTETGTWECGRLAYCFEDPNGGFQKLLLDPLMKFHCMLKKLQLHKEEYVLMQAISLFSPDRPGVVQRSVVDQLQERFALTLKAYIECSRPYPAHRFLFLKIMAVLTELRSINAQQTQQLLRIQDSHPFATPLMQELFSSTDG
Sequence of Peroxisome proliferator-activated receptor gamma (Homo sapiens) (P37231 whole entry, looked up, the tested form may be a part): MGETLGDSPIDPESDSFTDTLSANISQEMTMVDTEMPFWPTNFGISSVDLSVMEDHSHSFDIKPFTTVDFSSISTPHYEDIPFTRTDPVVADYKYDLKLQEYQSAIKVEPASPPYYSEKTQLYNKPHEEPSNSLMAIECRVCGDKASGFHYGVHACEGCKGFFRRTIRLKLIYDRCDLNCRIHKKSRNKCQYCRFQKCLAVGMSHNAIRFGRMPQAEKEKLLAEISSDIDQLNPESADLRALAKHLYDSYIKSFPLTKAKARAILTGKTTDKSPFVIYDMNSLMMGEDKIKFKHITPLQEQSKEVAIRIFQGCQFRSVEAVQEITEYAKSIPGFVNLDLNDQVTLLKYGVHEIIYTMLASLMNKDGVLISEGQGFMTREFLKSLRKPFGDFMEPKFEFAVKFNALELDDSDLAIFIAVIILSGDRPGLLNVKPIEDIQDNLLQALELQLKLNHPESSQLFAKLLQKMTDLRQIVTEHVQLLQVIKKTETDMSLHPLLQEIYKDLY
Sequence of mouse Peroxisome Proliferator-activated Receptor gamma (PPARg), Pparg (gene 19016) (P37238 whole entry, looked up, the tested form may be a part): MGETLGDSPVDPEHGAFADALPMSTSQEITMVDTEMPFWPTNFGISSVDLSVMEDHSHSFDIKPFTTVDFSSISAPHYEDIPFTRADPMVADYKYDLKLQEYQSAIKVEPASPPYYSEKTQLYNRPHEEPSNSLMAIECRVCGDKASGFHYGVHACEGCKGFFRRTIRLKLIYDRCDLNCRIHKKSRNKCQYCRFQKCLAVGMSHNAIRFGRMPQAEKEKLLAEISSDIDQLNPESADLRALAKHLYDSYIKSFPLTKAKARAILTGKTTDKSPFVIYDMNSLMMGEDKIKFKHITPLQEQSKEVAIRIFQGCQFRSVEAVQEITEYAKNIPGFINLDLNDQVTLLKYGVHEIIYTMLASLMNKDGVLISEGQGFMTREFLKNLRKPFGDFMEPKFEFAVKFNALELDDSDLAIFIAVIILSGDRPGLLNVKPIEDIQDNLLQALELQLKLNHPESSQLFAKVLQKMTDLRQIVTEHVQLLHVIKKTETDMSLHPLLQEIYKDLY

Regarding `CCOCN(C(=O)CCl)c1c(C)cccc1CC`, the outcome in test [1] and in [5] was inactive. The half-maximal activity concentration (AC50) in test [2] was 1.01 µM (active); in [3], 2.14 µM (active); in [4] it was 5.1 µM (active).
On to `O=S(=O)(O)C(F)(F)C(F)(F)C(F)(F)C(F)(F)C(F)(F)C(F)(F)C(F)(F)C(F)(F)F`, for which the figures for the AC50 in test [2] and in [3] were 119 µM (active) and 145 µM (active), respectively. Besides, the compound was classed as inactive in [4], in test [6] and in test [7].
Regarding `CC(C)(C)C(O)/C(=C\c1ccc(Cl)cc1Cl)n1cncn1` (centres undefined), the half-maximal activity concentration (AC50) was 23.1 µM (active) and 8.13 µM (active) in [1]; 46.7 µM (active) and 47.6 µM (active) in [2]; 33.4 µM (active) and 20.8 µM (active) in [3]; 1.24 µM (active) and 1.41 µM (active) in test [4]; 100 µM (active) in [10]. Moreover, the result in test [8], in test [6], in [9], in [7] and in [5] was inactive.
Regarding `COP(=S)(OC)Oc1ccc([N+](=O)[O-])cc1`, the AC50 in test [1] is 100 µM (active) and 36.9 µM (active); in test [2], 27.7 µM (active); in test [3], 27 µM (active); in [4] it was 41.4 µM (active). Moreover, the compound was called inactive in test [2], in test [3], in [4], in [8], in [6] and in test [9]. In addition, the compound was called inactive in [5] and in [10].
On to `O=S1OCC2C(CO1)C1(Cl)C(Cl)=C(Cl)C2(Cl)C1(Cl)Cl` (centres undefined), for which the compound was called inactive in [1], in test [2], in test [4], in test [8], in [7] and in [5].
On to `Oc1cc(Cl)ccc1Oc1ccc(Cl)cc1Cl`, for which the outcome in test [1], in test [8], in test [6], in [7] and in test [5] was inactive. The AC50 was 11.1 µM (active) in test [2], 15 µM (active) in test [3], 11.1 µM (active) in test [4] and 4.84 µM (active) in [9].
Regarding `CCCN(CCC)c1c([N+](=O)[O-])cc(C(F)(F)F)cc1[N+](=O)[O-]`, the figures for the AC50 in [1] and in test [4] were 100 µM (active) and 1.88 µM (active), respectively. The compound was called inactive in [2], in test [3], in [8], in test [7] and in test [5].
Consider `CCCN(CCOc1c(Cl)cc(Cl)cc1Cl)C(=O)n1ccnc1`, for which the compound was classed as inactive in [1], in [8], in test [6], in test [7] and in test [5]. For the same compound, the AC50 is 16.6 µM (active) in test [2], 20.4 µM (active) in test [3] and 0.108 µM (active) in test [4].
`CC1(C)C(C=C(Cl)Cl)C1C(=O)OC(C#N)c1ccc(F)c(Oc2ccccc2)c1` (centres undefined): the AC50 in test [2] was 20.5 µM (active); in test [3], 10.9 µM (active); in test [4] it was 1.97 µM (active); in [6] it was 19.8 µM (active). Moreover, the result in test [8], in [9] and in [5] was inactive.
On to `O=C(O)C(F)(F)C(F)(F)C(F)(F)C(F)(F)C(F)(F)C(F)(F)C(F)(F)F`, for which the AC50 in [1] is 64.1 µM (active). Also, the compound was called inactive in test [6], in test [7] and in test [5].
In the case of `COP(=S)(OC)Oc1ccc(SC)c(C)c1`, the half-maximal activity concentration (AC50) was 26.8 µM (active) in test [1], 34.2 µM (active) in test [2], 35.8 µM (active) in test [3] and 1.94 µM (active) in test [4]. Besides, the outcome in test [8], in [6], in test [9] and in [7] was inactive.
Consider `Oc1ccc(Cl)cc1Cc1ccccc1`, for which the call in [1], in test [3], in test [4], in test [6], in [9] and in test [7] was inactive. Further, the AC50 in [2] and in test [5] was 10 µM (active) in each case.
